In the library only some 1.4% were active in any assay of this set; here they are far more common.
hERG WT inh: KCNH2 (human, wildtype) channel inhibition; U2OS, BacMam KCNH2, thallium flux FluxOr; hits give low values; activity change, % at 1.84 µM; 340,000 compounds, 0.37% hits;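 active = maximum activity change below -70%; inconclusive = maximum activity change between -70% and -50%; inactive = maximum activity change above -50%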
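U2OS cells were transduced with wild-type KCNH2 virus (2.03 x 10^8 / mL) for 4 h at room temperature, then cultured overnight at 37 C. Thallium flux was read with FluxOr dye. Rate constants were normalized to DMSO controls.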
PTHR1 agonist: agonists of human PTHR1 parathyroid hormone receptor | Q03431 | HEK293 GP2 PTHR1 cells, GloSensor cAMP luminescence, 1 h | Potency, µM (titrated, usually from 115 µM), actives largely listed as activators | 410,000 compounds, 0.075% hits | AID 743266; note: nearly all actives have a fitted effect of over 55% in size
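HEK-293-derived GP2 cells expressing PTHR1 and a GloSensor cAMP reporter, 3,000/well, plated overnight, given luciferin plus IBMX (each 0.5 mM as added) for 1 h at 37 °C, then compound for 1 h at 37 °C. Luminescence was read after 15 min at room temperature.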
RXFP1 antagonist: antagonists of human relaxin receptor RXFP1. Q9HBX9. 350,000 compounds, 0.59% hits. HEK293-RXFP1, relaxin-stimulated cAMP HTRF, 30 min; hits give low values. AID 1259400. activity change, negative = inhibition, % at 57.5 µM;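 active = activity change of -60% or lower, but not beyond a set lower limit; inconclusive = change between -60% and -40%, or beyond the set limit; inactive = change above -40%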
GRP78 ERSR act: ER stress response induction in glioma. U87-MG GRP78 promoter luciferase reporter, 16 h. Potency, µM, hits mostly activators. 420,000 compounds, 0.02% hits. AID 602332; note: series mostly up to about 76 µM; nearly all actives have a fitted effect of over 35% in size
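Stably transfected U87-MG human glioma cells carrying a GRP78-based luminescent sensor were seeded at 1000 cells/well, pin-dosed with compounds and incubated 16 h. Luciferase reagent was then added, and end-point luminescence was read after 10 min at room temperature.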
RXFP1 ag: RXFP1 (human) receptor agonism; Q9HBX9; HEK293T-RXFP1 cAMP TR-FRET, 30 min; response scale: percent of porcine relaxin response, buffer zero; Potency, µM (doses to about 57.5 µM), most hits filed as activators; 370,000 compounds, 0.3% hits; note: nearly all actives have a fitted effect of over 60% in size
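cAMP rise read by TR-FRET after 30 min, 37C compound exposure (up to 58 uM) in RXFP1-transfected HEK293 cells with Ro 20174 present. EC50 from Hill-equation fits, with 29 nM porcine relaxin as 100% and buffer as basal.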
KCNH2 3.1 inh: blocks the human KCNH2 3.1 channel isoform; U2OS KCNH2 3.1, thallium flux FluxOr; hits give low values; activity change, % (tested at about 1.8 µM); 340,000 compounds, 0.95% hits; AID 720553;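 active = maximum activity change below -70%; inconclusive = maximum activity change from -70% to -50%; inactive = maximum activity change above -50%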;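 note: thallium influx rate constant from kinetic fluorescence after stimulation buffer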
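Measured as rate of thallium-driven FluxOr signal in transduced U2OS cells carrying the 3.1 channel, read kinetically for 2 min upon stimulation; values are rate constants scaled to DMSO control wells.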
Large screens that a line does not name were inactive. Unless noted, calls come from the whole dose curve; as a rule, active = well fitted curve in the direction sought with a large enough effect; inconclusive = small, poorly fitted or top-dose-only effect, or another doubt; inactive = no such curve, though single readings can be large; an effect the other way counts as inactive or inconclusive.

CCOC(=O)c1ccc(NC(=O)CSc2nc(C)cc(=O)[nH]2)cc1	none
CCOc1ccc(S(=O)(=O)N2CCC(C(=O)OC(C)C(=O)NC3CCCCC3C)CC2)cc1 (stereo unspecified)	hERG WT inh -203, KCNH2 3.1 inh -144
CC(=O)N1CCOc2ccc(S(=O)(=O)NCCc3ccc(Cl)cc3)cc21	RXFP1 antagonist -68
CC(=O)c1sc(-c2ccccc2)cc1NS(=O)(=O)c1ccccc1	none
COc1ccc(/C=C2/SC(=S)N(c3ccc(S(=O)(=O)Nc4nccs4)cc3)C2=O)cc1	RXFP1 antagonist -80
O=C(CSc1n[nH]c(=O)n1C1CC1)Nc1ccc(Cl)c(Cl)c1	none
CCc1noc(-c2ccc(NC(C)c3ccccc3)c([N+](=O)[O-])c2)n1 (stereo unspecified)	none (no result: hERG WT inh, RXFP1 antagonist, KCNH2 3.1 inh)
CN(CC(=O)Nc1ccccc1Br)C(=O)c1ccncc1	KCNH2 3.1 inh -104.6
CCOc1ccccc1C(=O)N/N=C/c1coc2ccc(Cl)cc2c1=O	none
CCCC(=O)NC(c1ccc(Cl)cc1Cl)c1ccc2cccnc2c1O (stereo unspecified)	RXFP1 antagonist -61.6
Oc1ccc2ccccc2c1C=Nc1ccc(Cl)cn1	KCNH2 3.1 inh -114
COc1ccc(S(=O)(=O)Cc2ccc(C(=O)NC3CCCCCC3)o2)cc1	RXFP1 antagonist -102
COc1ccccc1NC(=O)Cn1cnc2sc(C(=O)Nc3cc(OC)c(OC)c(OC)c3)c(C)c2c1=O	none
COCCNC(=O)c1ccc(CN2CCOCC2)cc1	hERG WT inh -133
Cc1ccc(-c2cc(C(=O)Nc3cc(C)ccc3C)[nH]n2)c(O)c1	none
O=C(CCc1nc(-c2ccccc2)no1)NCCc1ccccc1	KCNH2 3.1 inh -90.1
COc1ccc(Cn2nnnc2C(c2cccs2)N2CCN(c3ccc([N+](=O)[O-])cc3)CC2)cc1 (stereo unspecified)	hERG WT inh inconclusive, KCNH2 3.1 inh -99
O=C(O)C1CC=CCC1C(=O)N1CCN(c2nc(-c3ccccc3Cl)c3cc(Br)ccc3n2)CC1 (stereo unspecified)	GRP78 ERSR act inconclusive, KCNH2 3.1 inh inconclusive
Cc1c(OC(C)C(=O)NCc2ccncc2)ccc2c3c(c(=O)oc12)CCCC3 (stereo unspecified)	KCNH2 3.1 inh -78
O=c1nc(N2CCCCCC2)nc(N2CCCCCC2)[nH]1	none
CN(c1ccccc1)S(=O)(=O)c1cccc(NC(=O)CN2C(=O)NC3(CCCC3)C2=O)c1	none
CC1(C)CC(=O)C=C(c2ccc(COC(=O)C3CC3)cc2)C1=O	none (no result: RXFP1 ag)
Cc1nonc1C(=O)N/N=C/c1ccc(O)c(O)c1	GRP78 ERSR act 35µM
Cc1cccn2c(NCc3ccc4c(c3)OCO4)c(-c3ccc(O)cc3)nc12	KCNH2 3.1 inh -94
CC(C)NC(=O)C1(C)Cc2c(-c3cccc(C(N)=O)c3)ccnc2O1 (stereo unspecified)	none (no result: hERG WT inh, RXFP1 antagonist, RXFP1 ag, KCNH2 3.1 inh)
CCCn1ncc(CN2CCC(n3nccc3NC(=O)c3ccccc3OC)CC2)c1C	hERG WT inh inconclusive, KCNH2 3.1 inh -94.8
Cc1ccnc(NC(=O)c2c(-c3ccccc3Cl)noc2C)c1	none
COCCNC(=O)c1cccc(OC2CCN(Cc3ccc(OC(F)F)cc3)CC2)c1	KCNH2 3.1 inh -80
CCCCCCN1C2=NCCCN2c2ccccc21	KCNH2 3.1 inh -79.6
O=C(NCC1CCCO1)c1ccc2c(=O)n(CC3CCCO3)c(=S)[nH]c2c1 (stereo unspecified)	none
Fc1ccc(N2CCN(Cc3cn[nH]c3-c3ccccc3)CC2)cc1	GRP78 ERSR act inconclusive, KCNH2 3.1 inh inconclusive
CCCCCCCCCCCCCCCC(=O)OCC(COC(=O)CCCCCCCCCCCCCCC)OC(=O)CCCCCCCCCCCCCCC	none (no result: hERG WT inh, PTHR1 agonist, RXFP1 antagonist, RXFP1 ag, KCNH2 3.1 inh)

Screens deposited in PubChem BioAssay by National Center for Advancing Translational Sciences (NCATS).
